AmpC no deterg: AmpC beta-lactamase inhibition without detergent. P00811. AmpC nitrocefin hydrolysis, absorbance 480 nm, 0.0001% Triton. Potency, µM (top dose mostly 57.1 µM), for inactives: at the top dose activity change, negative = inhibition, hits mostly inhibitors. actives 0.52% (n = 330,000);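 also: plate controls were no compound for no effect and no enzyme for full effect; nearly all actives have a fitted effect of over 20% in size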
Target sequence (P00811 whole entry, looked up): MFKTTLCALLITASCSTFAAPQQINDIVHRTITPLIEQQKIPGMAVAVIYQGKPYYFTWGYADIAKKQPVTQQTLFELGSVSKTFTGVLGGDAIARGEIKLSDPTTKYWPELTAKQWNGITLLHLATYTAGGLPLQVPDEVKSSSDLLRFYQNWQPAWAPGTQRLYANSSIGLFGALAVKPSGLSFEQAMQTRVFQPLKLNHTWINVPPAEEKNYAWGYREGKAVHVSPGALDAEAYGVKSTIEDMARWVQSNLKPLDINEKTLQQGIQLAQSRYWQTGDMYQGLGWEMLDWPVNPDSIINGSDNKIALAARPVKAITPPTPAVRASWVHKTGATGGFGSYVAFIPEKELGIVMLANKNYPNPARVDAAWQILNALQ
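20 mM phosphate pH 7.0 + 0.01% (detergent screen) or 0.0001% Triton X-100; 5.3 nM AmpC reagent; cpd preinc 15 min RT; nitrocefin (800 uM stock) to start; A480 q20 s × 4 min; Activity was normalised to no-enzyme and no-compound control wells.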
Sm TGR block: blocks Schistosoma mansoni thioredoxin glutathione reductase; actives 3% (n = 360,000); purified TGR, DTNB reduction, TNB absorbance 405 nm; Potency, µM (series often up to 114 µM), for the others: top-dose activity change, negative = inhibition, most hits filed as inhibitors; also: % is scaled to controls: 0 for no effect and ±100 for the full control effect; nearly all actives have a fitted effect of over 60% in size
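TGR 20 nM + NADPH 100 uM (dispensed conc.), cpd preinc 15 min RT; start with NADPH (500 uM addition) then DTNB (15 mM addition). Kinetic TNB absorbance, 405 nm filter. Four-parameter Hill fit across titration.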
SARS PLpro yeast: SARS-CoV PLP inhibition in yeast; S. cerevisiae expressing SARS-CoV PLpro, growth rescue; Potency, µM (highest dose often 32.9 µM), for the others: at the highest dose activity, positive = growth rescue, most hits filed as activators; actives 0.19% (n = 330,000); AID 485353; calls by dose curve; also: 0% is about no effect; nearly all actives have a fitted effect of over 55% in size
AmpC detergent: blocks E. coli AmpC beta-lactamase in detergent assay; Potency, µM (titrated, usually from 114 µM), for inactives: at the top dose activity change, negative = inhibition, usual class: inhibitors; AmpC hydrolysis of nitrocefin, absorbance 480 nm, 0.01% Triton; actives 0.041% (n = 370,000);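 also: 0% = no-compound wells and -100% = no-enzyme wells; nearly all actives have a fitted effect of over 25% in size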
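20 mM phosphate pH 7.0 + 0.01% (detergent screen) or 0.0001% Triton X-100; 5.3 nM AmpC reagent; cpd preinc 15 min RT; nitrocefin (800 uM stock) to start; A480 q20 s × 4 min; Activity was normalised to no-enzyme and no-compound control wells.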
Pf growth 48h: inhibits P. falciparum growth in the first generation, 48 h. actives 5.9% (n = 310,000). AID 504832. P. falciparum luciferase growth in erythrocytes, 48 h. Potency, µM (doses to about 28.7 µM), for inactives: at the highest dose activity change, negative = inhibition, actives largely listed as inhibitors; also: % is scaled to controls: 0 for no effect and ±100 for the full control effect
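Firefly luciferase activity from engineered P. falciparum reports growth; inhibitors lower the luminescent signal. Cultures contained 2% hematocrit erythrocytes at 0.1% final parasitemia.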
Pf growth 96h: P. falciparum growth inhibition at 96 hour, primary screen for plastid delayed-death inhibitors. P. falciparum luciferase reporter growth, 96 h. Potency, µM (series often up to 28.7 µM), for inactives: top-dose activity change, negative = inhibition, hits mostly inhibitors. actives 6.9% (n = 320,000). AID 504834; also: % is scaled to controls: 0 for no effect and ±100 for the full control effect
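Two parasite generations (96 h, 37 C, 5% CO2) of compound exposure in infected erythrocytes (0.05% parasitemia, 2% hematocrit). Luciferase-reporter P. falciparum; decreased luminescence indicates inhibited growth, aimed at apicoplast-acting delayed death.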
The depositor's hits bear a star; ? = inconclusive; . = no result given; [ ] = another dose, or the depositor's remark. Shown are actives, neighbours in structure and some others; about 12% of the full set was active somewhere. Unless noted, calls follow the shape of the dose curve; as a rule, active = well fitted curve in the direction sought with a large enough effect; inconclusive = small, poorly fitted or top-dose-only effect, or another doubt; inactive = no such curve, though single readings can be large; an effect the other way counts as inactive or inconclusive. Potency is read from the fitted curve at half-maximal effect.

SMILES	AmpC no deterg	Sm TGR block	SARS PLpro yeast	AmpC detergent	Pf growth 48h	Pf growth 96h
O=[N+]([O-])c1ccc(/C([O-])=C(/C(=S)NCc2ccco2)[n+]2ccccc2)cc1	-25%[11.4 µM]	22µM*	-1%	5%	23%	7%
CCN(C(=O)COC(=O)c1c(-c2ccccc2)noc1C)c1c(N)n(Cc2ccccc2)c(=O)[nH]c1=O	65%	1%	6%	1%	?	?
Cc1ccc(NS(=O)(=O)c2ccc(Cl)c(C(=O)Nc3ccccc3-c3nc4ccccc4[nH]3)c2)cc1C	-31%	5%	-10%	-6%	10µM*	12µM*
Cc1nc2nc(SCC(=O)c3cccc([N+](=O)[O-])c3)[nH]c2cc1Br	-42%	-23%	3%	3%	?	12µM*
COC(=O)C1CN(C(=O)COc2ccc(Cl)cc2C)c2ccccc2O1 (stereo not drawn)	17%	4%	-8%	-10%	15µM*	?
COc1cc(NC(=O)N2CCC(CN3CCOCC3)CC2)cc(OC)c1OC	.	4%	.	14%	.	.
COc1ccc(CCNC(=O)CSc2ccc(-c3cccs3)nn2)cc1OC	-8%	1%	0%	0%	3%	-25%
Cc1nn(C)cc1CN(C)C(=O)c1nn2c(c1Cl)NC(c1cccs1)CC2C(F)(F)F (stereo not drawn)	81%	-8%	2%	?	?	2%
Cc1ccc(N2Cc3ccccc3C2=O)cc1	-14%	-4%	-12%	-2%	-14%	47%
O=C(NCc1ccc(F)cc1)N1CCN(S(=O)(=O)c2ccccc2F)CC1	-4%	13%	2%	-12%	7%	-9%
Cc1ccccc1CN1CCC(n2nccc2NC(=O)CCOc2ccccc2)CC1	90%	3%	8%	-6%	?	4.1µM*
Cc1cccc(N2CCN(c3cc(C)nc4nnnn34)CC2C)c1 (stereo not drawn)	-9%	-2%	3%	1%	?	?
COc1ccc(-c2[nH]ncc2CN(C)Cc2ccccn2)c(OC)c1	-3%	-13%	-1%	-9%	0%	13µM*
CCC(C)(C)n1nnnc1CN(Cc1cc2cc(OC)c(OC)cc2[nH]c1=O)C1CCCC1	-7%	25µM*	12%	0%	8%	67%
CCN(CC)CCN1C(=O)c2ccccc2NC1c1ccc(Br)cc1 (stereo not drawn)	15%	-6%	-2%	-3%	1µM*	13µM*
COc1ccc2c(C)cc(SCC(=O)N3CCOCC3)nc2c1	13%	-20%	1%	?	3%	0.19µM*
CCCn1c(NC(=O)c2cccc(S(=O)(=O)N3CCCC3)c2)nc2ccccc21	-22%	4%	5%	?	?	9.3µM*
Oc1ccc2c3c1O[C@H]1[C@@H](O)CC[C@@]4(O)[C@@H](C2)N(CC2CCC2)CC[C@]314	-20%	-11%	.	?	0%	52%
O=C(CSCc1ccco1)c1ccc(Cl)s1	?	28µM*	2%	?	103%	12µM*
O=c1c2ccccc2ncn1-c1cccc(Cl)c1	-13%	0%	?	-15%	71%	-17%
CC1(C)CC(=O)C2=C(C1)OC(N)=C(C#N)C2c1ccccc1 (stereo not drawn)	-10%	0%	-3%	?	-6%	?
Cn1c(N/N=C/c2c[nH]c3ccccc23)nc2ccccc21	-9%	22%	3%	0%	7.4µM*	1.7µM*
CN(CC(=O)Nc1ccc(Cl)c(C(F)(F)F)c1)C(=O)CC1Sc2ccccc2NC1=O (stereo not drawn)	29%	-19%	0%	2%	?	?
COc1ccc(C(=O)Nc2ccc(N3CCN(C)CC3)cc2)cc1[N+](=O)[O-]	-7%	8%	0%	-11%	2%	-26%
Cc1ccc2c(c1)C(=C(C#N)C#N)C(=O)N2CCN1CCCCC1	60%	-22%	1%	2%	?	-8%
SMILES	AmpC no deterg	Sm TGR block	SARS PLpro yeast	AmpC detergent	Pf growth 48h	Pf growth 96h
O=C(NCc1cccnc1)c1nc(-c2ccccc2)n(-c2ccccc2)n1	10%	-3%	5%	15%	-19%	3.3µM*
Cc1ccc(-n2nc3c(=O)n(CC(=O)NCC(C)c4ccccc4)nc(C)c3c2C)cc1 (stereo not drawn)	.	-14%	.	-7%	.	.
COc1ccc(/C=C/c2c([N+](=O)[O-])c(=O)n(C)c(=O)n2C)c(OC)c1	-10%	1%	-3%	3%	?	2%
CC(=O)/C=C/c1ccc(C)o1	1%	7.1µM*	3%	3%	8%	?
Cc1ccccc1Cn1nc(C)c(NC(=O)c2noc3c2CCc2ccccc2-3)c1C	4µM*	-7%	-12%	?	?	1.2µM*
COc1ccc(C(=O)N(Cc2ccccc2)c2cccc(C)c2)cc1S(=O)(=O)N1CCOCC1	199%	7%	1%	-10%	10µM*	5.2µM*
O=C(NCCc1ccccc1)C(=O)NCC(c1cccs1)S(=O)(=O)c1cccs1 (stereo not drawn)	.	?	.	-4%	.	.
CCc1c(C(C)S(=O)(=O)c2ccc(C)cc2)[nH]c(=O)n1-c1ccc(OC(F)(F)F)cc1 (stereo not drawn)	2%	5.6µM*	15%	7%	.	?
O=C(O)c1cccc(Nc2ncnc3ccccc23)c1	-18%	52%	0%	10%	45%	?
CCOC(=O)C1=C(CN2CCN(C(=O)c3ccco3)CC2)NC(=O)NC1c1ccc(F)cc1 (stereo not drawn)	75%	-28%	2%	3%	10µM*	33%
CCOc1ccccc1CNC(=O)c1cc(-c2ccc(Cl)s2)nc2ccccc12	.	-2%	.	25%	.	.
Cc1ccc(NC(=O)c2ccc(NCCc3ccccc3)c([N+](=O)[O-])c2)cc1F	-18%	-14%	-19%	-6%	0%	8.3µM*
COc1ccc(C(=O)Nc2nc(C)cc(C)n2)cc1	19%	22µM*	-2%	1%	-14%	1%
CCOC(=O)c1csc(N/N=C2\CCCc3ccccc32)n1	36%	2%	-3%	-16%	.	?
COc1cc(C(=O)NC(C)c2ccc3ccccc3c2)cc(Cl)c1O (stereo not drawn)	-29%	-23%	-6%	?	1%	?
Cc1nn(C)c2c1c(C(F)(F)F)cc(=O)n2CC(=O)NCc1ccccc1Cl	.	2%	.	15%	.	.
COC(=O)c1scc(C)c1N/N=C(\C)c1ccc(F)cc1F	-36%	5%	-9%	-8%	.	2.1µM*
O=C(N/N=C/c1cn(-c2cccs2)nc1-c1ccccc1)c1ccccc1O	-29%	-4%	-71%	10%	?	6.6µM*
O=C(CCNC(=O)c1ccc([N+](=O)[O-])cc1)NNC(=O)c1ccncc1	-11%	-14%	6.3µM*	0%	-16%	-21%
